Experimental findings from PubChem BioAssay AID952 (NMMLSC, 2007) are described below.

Hit rate of the full screen: of about 190,000 compounds, about 45 (0.02%) were called active. Rule as the data show it: active = inhibition above about 40%. A selection follows.

In the test the target is Bcl-2-like protein 2 (Homo sapiens) (UniProt Q92843). Briefly: Bcl-W/Bim complex disruptors – biochemical, multiplexed, bead-based flow cytometry, primary screen (AID 952).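 Also: 0% = bound tracer without compound and 100% = peptide blocker; higher means less fluorescent Bim peptide bound to Bcl-W beads.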 To be noted: Bim peptide-Bcl-W binding, at 10 µM, stronger effect = higher value.
Chain of Bcl-2-like protein 2 (Homo sapiens) (Q92843 whole entry, looked up): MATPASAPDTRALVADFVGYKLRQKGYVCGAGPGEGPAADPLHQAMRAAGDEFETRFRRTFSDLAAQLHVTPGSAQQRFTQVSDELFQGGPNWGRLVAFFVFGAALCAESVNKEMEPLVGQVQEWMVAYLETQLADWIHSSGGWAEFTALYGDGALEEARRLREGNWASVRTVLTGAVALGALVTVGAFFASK
Broadly, the inhibition is the drop in the measured response relative to a control, in per cent. For the molecule `CC1(C)CC(=O)C=C(N2CCOCC2)C1`, the inhibition was -2% (inactive).

For `Cc1cc(OCCCC(=O)NCCN2C(=O)S/C(=C\c3cccnc3)C2=O)ccc1Cl`, the inhibition was -3% (inactive).

For `O=C(N/N=C/c1ccc(OCc2ccccc2)cc1)c1ccc(O)cc1`, the inhibition was 0% (inactive).

Take `CC(C)C(O)C1CCN(Cc2nc(Cc3ccccc3Cl)no2)CC1` (stereo not given): the inhibition was 1% (inactive).

Turning to `CSc1ccc(/C=C/C(=O)NC23CC4CC(CC(C4)C2)C3)cc1`, the inhibition is -2% (inactive).

As for `CN1CCN(/N=C/c2ccc(-c3ccc([N+](=O)[O-])cc3)o2)CC1`, the inhibition is 3% (inactive).

Regarding `Cc1ccnc(NC(=O)CCCOc2ccccc2)c1`, the inhibition is -1% (inactive).

In the case of `Cc1ccc(CCCOC(=O)C[N+]2(C)CCCC2)cc1`, the inhibition is 3% (inactive).

In the case of `COc1ccc(-c2csc3ncnc(Oc4ccc5c(C)cc(=O)oc5c4)c23)cc1`, the inhibition is -9% (inactive).

`CCn1c(SCc2ccccc2)nc2c(c1=O)SCC2`: the inhibition was -2% (inactive).

`CCOC(=O)C1=C(CN2CCCCCC2)NC(=O)NC1c1cccc([N+](=O)[O-])c1` (stereo not given): the inhibition is -2% (inactive).

Regarding `FC(F)Oc1ccccc1NC(=S)Nc1cccc(Cl)c1Cl`, the inhibition was -3% (inactive).

Take `CCC(C)NC(=O)c1ccc(N2CCC3(CC2)OCCO3)c([N+](=O)[O-])c1` (stereo not given): the inhibition is -1% (inactive).

As for `C=C(C)C1CC=C(C)/C(=N\NC(=O)CNc2ccccc2OC)C1` (stereo not given), the inhibition is 0% (inactive).

As for `NCCCC[C@@H]1NC(=O)[C@H](CCC(=O)O)NC(=O)c2cc([N+](=O)[O-])cc(I)c2NCC[C@@H](C(N)=O)NC1=O`, the inhibition is 2% (inactive).

Regarding `Cc1nnc(SCC(=O)N2CCOCC2)[nH]c1=O`, the inhibition was -4% (inactive).

On to `OCCC1CN(Cc2ccc(Oc3ncccn3)cc2)CCN1CCc1ccccc1` (stereo not given), for which the inhibition is -3% (inactive).

Turning to `Cc1[nH]c2ccccc2c1/C=N\NC(=O)Cn1nnc(-c2ccccc2)n1`, the inhibition was -6% (inactive).

In the case of `CCOC(=O)C1=NOC(Cn2cc(C(C)=O)c(=O)[nH]c2=O)C1` (stereo not given), the inhibition was -3% (inactive).

Take `CN(C)c1ccc(Nc2c3c4c(cccc4n(C)c2=O)C(=O)c2ccccc2-3)cc1`: the inhibition was 14% (inactive).

For `C1CC1Cc1noc(CN2CCN(CC3CC3)CC2)n1`, the inhibition was -3% (inactive).

On to `COC(=O)c1nn(-c2cccc(Cl)c2)ccc1=O`, for which the inhibition is 1% (inactive).

On to `O=C(CC1C(=O)NCCN1CC(c1ccccc1)c1ccccc1)NCCc1cn[nH]c1` (stereo not given), for which the inhibition was -4% (inactive).

On to `O=C(CCN1C(=O)c2ccccc2C1=O)NCCCn1ccnc1`, for which the inhibition is 0% (inactive).

`Cc1cc(C)c2c(n1)sc1c(=O)n(-c3ccccc3)c(=O)[nH]c12`: the inhibition was -3% (inactive).

In the case of `Cc1ccccc1NS(=O)(=O)CCCCC(Cl)(Cl)Cl`, the inhibition is 0% (inactive).

Turning to `COc1ccc(NS(=O)(=O)c2ccc(NC(=O)c3ccc(N(C)S(C)(=O)=O)cc3)cc2)cc1`, the inhibition is -8% (inactive).

For `CCc1ccc(-n2c(SCc3cc(=O)n4cc(Br)ccc4n3)nc3[nH]ncc3c2=O)cc1`, the inhibition is -4% (inactive).

As for `COCCNC(=O)C(c1ccc(O)cc1)N(C(=O)CCC(=O)Nc1nccs1)c1ccc(C)cc1` (stereo not given), the inhibition is -3% (inactive).

As for `O=C(CN1CCN(S(=O)(=O)c2ccc(Br)cc2)CC1)Nc1ccccc1C(=O)c1ccccc1`, the inhibition is -9% (inactive).

As to `O=C(NCC1COc2ccccc2O1)C1(c2ccccc2)CCCC1` (stereo not given), the inhibition is -1% (inactive).

As to `OCCCC1CCCCN1Cc1nc(Cc2ccccc2Cl)no1` (stereo not given), the inhibition is 4% (inactive).

On to `CCOC(=O)/C(=N\Nc1cc(Cl)ccc1Cl)N1CCN(C)CC1`, for which the inhibition was -5% (inactive).

On to `COC(=O)c1c(NC(=O)CN(c2ccc(C)c(C)c2)S(C)(=O)=O)sc2c1CCCC2`, for which the inhibition was -6% (inactive).

For `Cc1ccc(S(=O)(=O)N2CCCC2C(=O)OCc2nc3sc(C)c(C)c3c(=O)[nH]2)cc1` (stereo not given), the inhibition was -3% (inactive).

As to `CN(C)c1nc(N)nc(Cn2nnc(-c3ccc(C(F)(F)F)cc3)n2)n1`, the inhibition is -5% (inactive).

On to `CC(=O)N/N=C/c1cc2c(cc1[N+](=O)[O-])OCO2`, for which the inhibition was -2% (inactive).

For `O=C(CN1CCN(C(=S)NC2CCCC2)CC1)Nc1ccc(Oc2ccccc2)cc1`, the inhibition was -12% (inactive).

Take `Cc1ccc2nsnc2c1NC(=O)c1ccccc1[N+](=O)[O-]`: the inhibition was 0% (inactive).

On to `CC(C)N1CCC(N2CCN(Cc3cccnc3)CC2CCO)CC1` (stereo not given), for which the inhibition was -4% (inactive).

Regarding `CCN(CCCNC(=O)CCn1c(=O)[nH]c2ccsc2c1=O)c1ccccc1`, the inhibition is 1% (inactive).

For the molecule `O=C(COC(=O)c1ccccc1C(=O)N1CCN(c2ccccc2)CC1)NCc1ccccc1`, the inhibition was -3% (inactive).

Take `O=C(CCCO)N/N=C/c1cc(Br)ccc1O`: the inhibition is -3% (inactive).

Turning to `CC(C)(C)CN1CCNC(=O)C1CC(=O)NC1Cc2ccccc2C1` (stereo not given), the inhibition is 1% (inactive).

`COc1ccc(C(=O)N2CCC(C(=O)Nc3ccc(C)cc3)CC2)cc1`: the inhibition was -1% (inactive).

`N#Cc1ccc(-c2nc3cc(C#N)c(C#N)cc3nc2-c2ccccc2)cc1C#N`: the inhibition is 0% (inactive).

In the case of `COc1ccc(NC(=S)SC)cc1OC`, the inhibition is -2% (inactive).

As to `O=C(N/N=C/c1ccc([N+](=O)[O-])o1)c1cccc(S(=O)(=O)N2CCOCC2)c1`, the inhibition was 0% (inactive).

Regarding `C=CCOC(=O)C1=C[C@@H](c2ccccc2)C[C@@H](OCc2ccc(CO)cc2)O1`, the inhibition is 0% (inactive).

Regarding `CCC(C)(C)NC(=O)CN(C(=O)CCC(=O)Nc1cc(C)ccn1)c1ccc2c(c1)OCCO2`, the inhibition is 1% (inactive).

As to `Cn1c(=NC(=O)c2ccc3c(c2)OCCO3)sc2cc(S(C)(=O)=O)ccc21`, the inhibition is -1% (inactive).

Regarding `Cn1nc(-c2ccccc2)c(CO)c1Sc1ccccc1`, the inhibition was -2% (inactive).

In the case of `Cc1cc(C)c(S(=O)(=O)N2CCOCC2)cc1C`, the inhibition is 0% (inactive).

`Cc1cccc(C(=O)N2CCc3c([nH]c4ccccc34)C2CC(C)C)n1` (stereo not given): the inhibition is 3% (inactive).

Take `CN(C)S(=O)(=O)c1ccc2oc(SCC(=O)Nc3ccccc3F)nc2c1`: the inhibition is 0% (inactive).

`O=C(NNC(=O)c1ccccc1[N+](=O)[O-])Nc1ccccc1C(F)(F)F`: the inhibition is 0% (inactive).

With `Cc1cc(C(=O)NNC(=S)Nc2ccccc2C)cs1`, the inhibition was 0% (inactive).

For `COC(=O)c1ccccc1NC(=O)C1CC(=O)N(c2ccc(OC)cc2)C1` (stereo not given), the inhibition was 0% (inactive).

Regarding `Cc1noc(C)c1S(=O)(=O)N(C)Cc1ccccc1`, the inhibition was -1% (inactive).

Regarding `CNCC(O)CN1CCN(c2ccccc2OC)CC1` (stereo not given), the inhibition is -1% (inactive).

Consider `Cc1ccc(CCCOC(=O)C[N+]2(C)CCCCC2)cc1`, for which the inhibition was 0% (inactive).

With `CCOC(=O)NN1C(=O)c2ccccc2NC1c1cccc(O)c1` (stereo not given), the inhibition is 0% (inactive).

With `CCOC(=O)c1c(/N=C/C2C(=O)CC(C)(C)CC2=O)sc(C)c1C`, the inhibition was 2% (inactive).

As for `COc1ccc(Cl)cc1C(=O)NNC(=S)NC1CCCC1`, the inhibition was 1% (inactive).

In the case of `Cc1cc(N2CCOCC2)nc(-c2ccc(Br)cc2)n1`, the inhibition is -3% (inactive).

For the molecule `OCC(O)CN(c1ccccc1)c1ccccc1` (stereo not given), the inhibition was -1% (inactive).

`O=C(CNC1CCCCC1)NCC1(c2ccccc2)CCCC1`: the inhibition is 0% (inactive).

As to `COCCn1c(Cc2cccn2C)nnc1SCC(=O)Nc1nccs1`, the inhibition is 2% (inactive).

Turning to `COc1cc(CNC2CCCC2)c(Br)cc1OCc1ccccc1`, the inhibition was -3% (inactive).

Take `O=C(NCCN1CCOCC1)c1cc(Sc2cccc(Cl)c2)nc2ccccc12`: the inhibition is -3% (inactive).

Take `CCN1CCN(CC(=O)c2cc(OC)c(OC)c(OC)c2)CC1`: the inhibition is -1% (inactive).

On to `O=C(Cc1ccc(F)cc1)N1CCN=C1SCc1cccc([N+](=O)[O-])c1`, for which the inhibition is -1% (inactive).

On to `CCN(CC)CCNS(=O)(=O)c1ccc(/C=C/C(=O)O)cc1`, for which the inhibition is -2% (inactive).

Regarding `C=CCc1ccc(OCC(O)CN2CCN(Cc3ccccc3)CC2)c(OC)c1` (stereo not given), the inhibition is -2% (inactive).

For the molecule `Cn1c(N)c(C(=O)COC(=O)c2cnc(Cl)c(Cl)c2)c(=O)n(C)c1=O`, the inhibition is 0% (inactive).

On to `Cc1ccc(NC(=O)CSc2nnc(CNC(=O)c3ccccc3F)o2)cc1`, for which the inhibition was 2% (inactive).

Regarding `O=[N+]([O-])c1ccc(N2CCNCC2)cc1NCc1cccnc1`, the inhibition was 0% (inactive).

Regarding `CCOC(=O)c1cc(-c2ccc(F)cc2)n(CC(=O)NCc2ccccn2)c1C`, the inhibition was 0% (inactive).

Turning to `CCOC(=O)N1CCN(CCC(=O)Nc2cc(OC)ccc2OC)CC1`, the inhibition was 1% (inactive).

With `C=CCNC(=O)COC(=O)c1ccccc1C(=O)N(C)C1CCCCC1`, the inhibition was 0% (inactive).

On to `COc1ccccc1N1CCN(C(=O)C(=O)N/N=C/c2ccccc2F)CC1`, for which the inhibition is -3% (inactive).

Turning to `COc1ccc(C(=O)CSc2nc(C)cc(C)n2)cc1[N+](=O)[O-]`, the inhibition is -1% (inactive).

With `CC(C)Oc1ccc(Cc2n[nH]c(=S)n2Cc2ccccc2)cc1Cl`, the inhibition is -7% (inactive).

With `CC1CCCN(CC(O)COCc2ccccc2)C1` (stereo not given), the inhibition is 1% (inactive).

With `CCCC(NC(=O)c1ccco1)c1nc2ccccc2[nH]1` (stereo not given), the inhibition is -5% (inactive).

For the molecule `C=CCn1c(SCc2cccc(F)c2)nc2cc(C(=O)N3CCC(C(N)=O)CC3)ccc2c1=O`, the inhibition was -2% (inactive).

Turning to `CN(CCOc1ccccc1)Cc1nc2cc(Cl)ccc2c(=O)[nH]1`, the inhibition was 0% (inactive).

Take `CC1CC(C)CN(S(=O)(=O)c2ccc(C(=O)NN3CCOCC3)cc2)C1` (stereo not given): the inhibition was 1% (inactive).

For `COc1ccc2c(c1)C(SCC(=O)NCc1ccccc1)CC(C)(C)O2` (stereo not given), the inhibition is -4% (inactive).

In the case of `COC(=O)CCNC(=O)c1ccc2[nH]c(C)c(C)c2c1`, the inhibition was 1% (inactive).

For the molecule `Cc1ccc(NC(=O)CSc2nnc(COc3ccccc3C)o2)cc1`, the inhibition was -1% (inactive).

For the molecule `COC(=O)CC(=O)N1CCN(c2ccc(Cl)c(Cl)c2)CC1`, the inhibition is 4% (inactive).

Regarding `CSCc1ccc(C(=O)Nc2cc(C)cc(C)c2)cc1`, the inhibition was -5% (inactive).

For the molecule `CCN1CCN(CC(=O)Nc2sc3c(c2C#N)CCC3)CC1`, the inhibition was 3% (inactive).

For the molecule `CCOc1cnc(C(=O)NNC(=O)c2ccccc2Br)o1`, the inhibition was 0% (inactive).

Take `COc1ccc(-c2csc(NC(=O)COC(=O)c3ccc(Br)o3)n2)cc1`: the inhibition is -1% (inactive).

Regarding `O=C(CCSc1ccccc1)N1CCN(c2ccccc2F)CC1`, the inhibition was -2% (inactive).

`O=C(CCCc1ccccc1)NCc1ccccc1`: the inhibition was -1% (inactive).

Take `COc1cc(/C=C/C2=CC(C)(C)NC(=S)N2)cc(OC)c1OC`: the inhibition is 0% (inactive).

Turning to `CCCCN(CC)C(=O)c1ccccc1Oc1ccccc1`, the inhibition is -2% (inactive).
